# Assay results: PMC7862700, “An all-to-all approach to the identification of sequence-specific readers for epigenetic DNA modifications on cytosine”
# What was measured:
# Test in all cases: DAPPL (digital affinity profiling via proximity ligation, sequencing); 10 mM Tris-HCl pH 7.5, 50 mM NaCl, 1 mM DTT, 4% glycerol, room temperature, 30 min; GST-TFs on glutathione beads, 16-mer random dsDNA library, 0.1% formaldehyde crosslink after washing; high values mean tight binding
# FEV = target: T1, FEV (Homo sapiens, UniProt Q99581 1-238); conditions: protein: recombinant; tags: N-terminal GST; dsDNA, one strand shown
# T1 sequence: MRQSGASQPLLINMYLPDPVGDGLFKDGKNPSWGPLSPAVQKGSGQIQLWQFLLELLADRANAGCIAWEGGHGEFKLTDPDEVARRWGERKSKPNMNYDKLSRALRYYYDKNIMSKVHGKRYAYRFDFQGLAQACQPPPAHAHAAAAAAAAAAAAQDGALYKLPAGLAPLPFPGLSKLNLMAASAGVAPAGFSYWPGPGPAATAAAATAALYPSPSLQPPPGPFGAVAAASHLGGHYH
# Procedure, shortened: (§1)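 Human transcription factors carrying a GST fusion were produced in yeast, bound to glutathione beads, tagged with DNA barcodes and pooled together with a tag-only sample. Each pool was held with 200 nmole of a random double-stranded 16-mer DNA library in Tris/NaCl/DTT/glycerol buffer for 30 min at room temperature, then washed, crosslinked in 0.1% formaldehyde, proximity-ligated with BsaI/T4 ligase (1 h, 37 °C), PCR-amplified and sequenced on an Illumina NextSeq500. Binding signal is the read frequency of each hexamer for a given factor divided by its frequency in the tag-only sample.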
# ETV5 = ETV5 (Homo sapiens, UniProt P41161 1-510); conditions: protein: recombinant; tags: N-terminal GST; dsDNA, one strand shown
# Procedure, shortened: as §1
# HSF1 = HSF1 (Homo sapiens, UniProt Q00613 1-529); conditions: protein: recombinant; tags: N-terminal GST; chain copies: 3; dsDNA, one strand shown
# Procedure, shortened: as §1
# SPIC = target: T2, SPIC (Homo sapiens, UniProt Q8N5J4 1-248); conditions: protein: recombinant; tags: N-terminal GST; dsDNA, one strand shown
# T2 sequence: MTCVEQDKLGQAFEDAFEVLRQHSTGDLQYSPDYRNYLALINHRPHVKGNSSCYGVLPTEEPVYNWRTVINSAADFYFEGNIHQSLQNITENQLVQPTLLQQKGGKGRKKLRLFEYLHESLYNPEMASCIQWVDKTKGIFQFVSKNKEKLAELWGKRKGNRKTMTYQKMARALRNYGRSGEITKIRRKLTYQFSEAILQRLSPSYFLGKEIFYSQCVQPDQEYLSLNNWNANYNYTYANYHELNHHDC
# Procedure, shortened: as §1
# ELF4 = ELF4 (Homo sapiens, UniProt Q99607 1-663); conditions: protein: recombinant; tags: N-terminal GST; dsDNA, one strand shown
# Procedure, shortened: as §1
# ELK4 = target: T3, ELK4 (Homo sapiens, UniProt P28324-2 1-405); conditions: protein: recombinant; tags: N-terminal GST; dsDNA, one strand shown
# T3 sequence: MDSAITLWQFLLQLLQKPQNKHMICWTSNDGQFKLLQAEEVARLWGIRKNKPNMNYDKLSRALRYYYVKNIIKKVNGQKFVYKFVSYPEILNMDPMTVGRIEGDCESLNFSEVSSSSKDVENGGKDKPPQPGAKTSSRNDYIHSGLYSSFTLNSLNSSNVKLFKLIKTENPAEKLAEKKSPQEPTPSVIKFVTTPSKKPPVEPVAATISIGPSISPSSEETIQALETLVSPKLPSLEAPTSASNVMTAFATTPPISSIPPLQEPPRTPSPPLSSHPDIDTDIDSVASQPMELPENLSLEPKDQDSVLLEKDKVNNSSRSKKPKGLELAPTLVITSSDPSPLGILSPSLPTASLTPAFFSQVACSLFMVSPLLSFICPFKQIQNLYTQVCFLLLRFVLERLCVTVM
# Procedure, shortened: as §1
# ETV2 = target: T4, ETV2 (Homo sapiens, UniProt O00321 1-342); conditions: protein: recombinant; tags: N-terminal GST; dsDNA, one strand shown
# T4 sequence: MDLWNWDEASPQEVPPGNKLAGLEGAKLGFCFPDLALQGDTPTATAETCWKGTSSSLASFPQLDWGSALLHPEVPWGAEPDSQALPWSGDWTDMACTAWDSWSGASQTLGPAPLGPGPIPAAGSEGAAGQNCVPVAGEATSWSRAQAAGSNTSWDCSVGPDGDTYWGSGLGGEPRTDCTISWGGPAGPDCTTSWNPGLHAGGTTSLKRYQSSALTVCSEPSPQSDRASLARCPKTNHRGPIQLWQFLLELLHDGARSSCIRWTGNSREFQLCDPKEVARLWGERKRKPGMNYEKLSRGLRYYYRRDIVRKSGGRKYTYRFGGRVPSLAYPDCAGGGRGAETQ
# Procedure, shortened: as §1
# ELF3 = target: T5, ELF3 (Homo sapiens, UniProt P78545 1-371); conditions: protein: recombinant; tags: N-terminal GST; dsDNA, one strand shown
# T5 sequence: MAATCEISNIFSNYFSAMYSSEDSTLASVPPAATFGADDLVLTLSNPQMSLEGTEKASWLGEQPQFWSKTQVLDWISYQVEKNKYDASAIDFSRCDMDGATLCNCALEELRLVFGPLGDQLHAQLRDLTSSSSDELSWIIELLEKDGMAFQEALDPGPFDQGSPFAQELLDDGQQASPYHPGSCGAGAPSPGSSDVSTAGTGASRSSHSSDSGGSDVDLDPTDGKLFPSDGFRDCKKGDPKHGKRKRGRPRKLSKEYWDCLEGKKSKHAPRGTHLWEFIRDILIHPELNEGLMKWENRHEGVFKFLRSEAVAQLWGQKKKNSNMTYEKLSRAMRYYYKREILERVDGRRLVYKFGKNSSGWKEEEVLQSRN
# Procedure, shortened: as §1
# CRX = CRX (Homo sapiens, UniProt O43186 1-299); conditions: protein: recombinant; tags: N-terminal GST; dsDNA, one strand shown
# Procedure, shortened: as §1
# Sequence of HSF1 (Q00613 whole entry): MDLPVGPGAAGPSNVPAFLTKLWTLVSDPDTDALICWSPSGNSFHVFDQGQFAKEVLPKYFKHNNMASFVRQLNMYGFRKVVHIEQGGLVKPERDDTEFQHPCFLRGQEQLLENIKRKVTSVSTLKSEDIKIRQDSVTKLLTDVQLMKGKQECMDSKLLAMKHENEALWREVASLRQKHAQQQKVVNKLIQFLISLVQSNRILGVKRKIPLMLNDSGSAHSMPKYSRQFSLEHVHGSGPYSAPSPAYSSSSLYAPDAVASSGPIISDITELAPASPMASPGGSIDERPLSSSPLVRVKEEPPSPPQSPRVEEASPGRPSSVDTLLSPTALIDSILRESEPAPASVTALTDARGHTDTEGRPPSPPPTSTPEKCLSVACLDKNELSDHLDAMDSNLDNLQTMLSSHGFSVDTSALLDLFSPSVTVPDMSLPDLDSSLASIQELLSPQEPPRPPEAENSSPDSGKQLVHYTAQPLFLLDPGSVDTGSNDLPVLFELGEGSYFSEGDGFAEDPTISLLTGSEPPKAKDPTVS
# Sequence of CRX (O43186 whole entry): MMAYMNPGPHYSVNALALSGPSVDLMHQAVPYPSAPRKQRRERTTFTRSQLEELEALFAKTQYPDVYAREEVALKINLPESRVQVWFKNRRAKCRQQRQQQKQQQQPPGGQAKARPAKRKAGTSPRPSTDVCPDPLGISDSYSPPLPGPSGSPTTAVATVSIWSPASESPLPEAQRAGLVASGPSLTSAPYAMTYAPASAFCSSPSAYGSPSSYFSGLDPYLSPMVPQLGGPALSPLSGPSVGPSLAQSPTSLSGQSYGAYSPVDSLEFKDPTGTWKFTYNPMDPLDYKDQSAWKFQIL
# Sequence of ELF4 (Q99607 whole entry): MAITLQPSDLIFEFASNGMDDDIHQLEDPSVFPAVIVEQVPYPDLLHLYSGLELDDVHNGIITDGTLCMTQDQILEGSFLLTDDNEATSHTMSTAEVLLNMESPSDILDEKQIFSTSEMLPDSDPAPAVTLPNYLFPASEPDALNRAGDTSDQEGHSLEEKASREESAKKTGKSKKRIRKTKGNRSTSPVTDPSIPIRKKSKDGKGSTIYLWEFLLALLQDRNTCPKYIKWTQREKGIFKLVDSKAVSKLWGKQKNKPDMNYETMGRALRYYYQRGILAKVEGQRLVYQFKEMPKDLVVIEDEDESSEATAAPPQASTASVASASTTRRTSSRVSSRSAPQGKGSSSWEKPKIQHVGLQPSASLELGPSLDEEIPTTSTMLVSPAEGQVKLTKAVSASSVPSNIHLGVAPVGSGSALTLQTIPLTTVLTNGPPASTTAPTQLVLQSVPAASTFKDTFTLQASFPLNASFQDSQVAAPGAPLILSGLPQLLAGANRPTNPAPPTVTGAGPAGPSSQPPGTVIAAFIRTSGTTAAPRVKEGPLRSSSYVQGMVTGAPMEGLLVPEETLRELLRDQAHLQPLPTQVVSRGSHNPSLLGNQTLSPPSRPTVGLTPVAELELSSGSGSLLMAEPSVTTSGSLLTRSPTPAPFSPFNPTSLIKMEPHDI
# Sequence of ETV5 (P41161 whole entry): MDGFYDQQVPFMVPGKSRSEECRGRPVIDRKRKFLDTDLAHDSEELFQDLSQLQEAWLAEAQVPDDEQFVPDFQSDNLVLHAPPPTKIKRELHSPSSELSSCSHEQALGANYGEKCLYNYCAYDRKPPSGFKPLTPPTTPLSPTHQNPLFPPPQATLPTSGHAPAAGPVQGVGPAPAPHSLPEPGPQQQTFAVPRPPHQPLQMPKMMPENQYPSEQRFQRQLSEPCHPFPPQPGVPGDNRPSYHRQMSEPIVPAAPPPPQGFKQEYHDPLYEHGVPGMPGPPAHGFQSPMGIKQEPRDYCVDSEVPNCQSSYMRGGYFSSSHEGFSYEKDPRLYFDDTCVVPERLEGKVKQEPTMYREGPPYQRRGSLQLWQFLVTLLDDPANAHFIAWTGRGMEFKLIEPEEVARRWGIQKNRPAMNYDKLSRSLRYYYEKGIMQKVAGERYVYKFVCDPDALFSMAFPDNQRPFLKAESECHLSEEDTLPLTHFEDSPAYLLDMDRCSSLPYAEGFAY
sequence,measurement,setting,value
TTCGCT,binding signal,FEV,"1.2 fold enrichment (6-mer frequency, TF over GST control)"
same,binding signal,ETV5,"1.24 fold enrichment (6-mer frequency, TF over GST control)"
same,binding signal,HSF1,"1.29 fold enrichment (6-mer frequency, TF over GST control)"
same,binding signal,SPIC,"1.08 fold enrichment (6-mer frequency, TF over GST control)"
same,binding signal,ELF4,"1.36 fold enrichment (6-mer frequency, TF over GST control)"
same,binding signal,ELK4,"1.29 fold enrichment (6-mer frequency, TF over GST control)"
same,binding signal,ETV2,"1.49 fold enrichment (6-mer frequency, TF over GST control)"
same,binding signal,ELF3,"1.26 fold enrichment (6-mer frequency, TF over GST control)"
same,binding signal,CRX,"1.13 fold enrichment (6-mer frequency, TF over GST control)"
